Screening data from PubChem BioAssay.
G9a inh: inhibitors of human histone lysine methyltransferase G9a; Q96KQ7; G9a H3K9 monomethylation, AlphaScreen, 2 h; Potency, µM (series often up to 102 µM), inactives show at the highest dose activity, negative = inhibition, hits mostly inhibitors; actives 8.8% (n = 350,000); further: potency means the concentration at half of the fitted maximal effect; nearly all actives have a fitted effect of over 75% in size
Target sequence (Q96KQ7 913-1193 limits assumed): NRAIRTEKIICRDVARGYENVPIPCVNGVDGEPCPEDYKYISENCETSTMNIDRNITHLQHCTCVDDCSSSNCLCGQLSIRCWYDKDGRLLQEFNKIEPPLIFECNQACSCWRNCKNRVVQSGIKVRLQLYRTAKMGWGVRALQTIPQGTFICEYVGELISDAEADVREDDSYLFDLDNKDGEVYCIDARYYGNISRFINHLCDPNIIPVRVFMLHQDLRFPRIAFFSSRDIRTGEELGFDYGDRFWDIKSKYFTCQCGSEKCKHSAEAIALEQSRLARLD
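Step 1: enzyme (final 20 nM) with compound, 15 min RT. Step 2: substrate peptide 500 nM and SAM 20 uM, 2 h RT. Step 3: anti-H3K9me1 antibody and AlphaScreen beads, 10 min, then plate read.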
Tau fibril ThT: blocks human tau fibril formation measured by thioflavin T; P10636; Potency, µM (top dose mostly 57.4 µM), without a hit: at the top dose activity, negative = inhibition, actives largely listed as inhibitors; actives 2.1% (n = 270,000); recombinant tau K18 P301L, heparin-induced fibrillization, ThT fluorescence; further: potency means the concentration at half of the fitted maximal effect; nearly all actives have a fitted effect of over 55% in size
Target sequence (P10636 561-689 P618L limits assumed): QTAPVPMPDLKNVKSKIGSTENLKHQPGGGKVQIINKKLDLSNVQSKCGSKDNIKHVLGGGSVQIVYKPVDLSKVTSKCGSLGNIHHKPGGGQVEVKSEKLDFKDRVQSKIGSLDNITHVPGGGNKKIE
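Aggregation was driven by heparin (20 uM final) acting on recombinant tau […] bearing P301L in 100 mM sodium acetate pH 7; fibrils were detected with Thioflavin T.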
Sfp PPTase inh: blocks B. subtilis Sfp PPTase activity | Biochemical Sfp PPTase activity, qHTS | actives 3.5% (n = 310,000) | Potency, µM, for inactives: largest response in the series, negative = inhibition, most hits filed as inhibitors | Q9F4F7;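 further: the enzyme is Sfp with the accession as filed and its product quenches rhodamine fluorescence; potency means the concentration at half of the fitted maximal effect; 0% = enzyme reaction without inhibitor and -100% = no enzyme wells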
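Reaction rates are the 30-min fluorescence difference (ex 525, em 598 nm) in wells containing 15 nM Sfp, 5 uM rhodamine-CoA and 12.5 uM BHQ-2-YbbR at pH 7.6 with 10 mM MgCl2.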
Coupling enz: counter-screen for Giardia aldolase inhibitors: coupling enzyme system; coupling enzyme system counterscreen, AmpLite Red fluorescence; activity change, negative = inhibition, % at 58.2 µM, hits read low; actives 0.67% (n = 290,000); AID 2472; in the data active means activity change below about -30%
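Activity here indicates interference with the coupling reaction, not aldolase inhibition. Compounds at 57.5 uM final met coupling enzymes for 10 min at RT; substrate and AmpLite Red detection followed, with a 525/598 nm fluorescence read after 20 min.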
Tau fluor counter: counter-screen for tau fibril formation inhibitors | tau K18 P301L Alexa594 fluorescence, heparin fibrillization | Potency, µM (titrated, usually from 57.7 µM), for inactives: top-dose activity change, negative = decrease | actives 0.93% (n = 280,000) | AID 1463; further: potency means the concentration at half of the fitted maximal effect; nearly all actives have a fitted effect of over 55% in size
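Human tau K18 P301L (15 uM unlabeled, 0.24 uM Alexa 594-labeled) in 100 mM sodium acetate pH 7 with 20 uM heparin, 6 hr at 37 C. ThT 30 uM added, 1 hr ambient; Alexa 594 FP and total fluorescence read at 555/632 nm.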
Tau fibril FP: blocks human tau fibril formation measured by polarization; P10636; K18 P301L tau heparin fibrillization, Alexa594 FP, 6 h; Potency, µM (highest dose often 57.7 µM), without a hit: at the top dose activity, negative = inhibition, usual class: inhibitors; actives 0.39% (n = 280,000); AID 1468; further: potency means the concentration at half of the fitted maximal effect; nearly all actives have a fitted effect of over 55% in size
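Steps: dispense K18 P301L tau (15 uM plus 0.24 uM Alexa 594 tracer, final) in pH 7 sodium acetate; add compound; add heparin (20 uM final); incubate 6 hr, 37 C; add ThT (30 uM final); after 1 hr ambient, read FP.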
Starred values were filed as active, the others as inactive; ? = inconclusive; nt = no result shown; [ ] = another dose, or the depositor's remark. Hits are enriched below; roughly 11% of the tested compounds scored in any of these assays. Unless noted, the call rests on the fitted dose curve; in most records, active means well fitted curve in the direction sought with a large enough effect; inconclusive means small, poorly fitted or top-dose-only effect, or another doubt; inactive means no such curve, though single readings can be large; an effect the other way counts as inactive or inconclusive. Unless noted, on the % scale 0 is the no-effect control and ±100 the full control effect.

SMILES	G9a inh	Tau fibril ThT	Sfp PPTase inh	Coupling enz	Tau fluor counter	Tau fibril FP
CC(C)c1nn2c(=O)cc(COC(=O)C3CCCCC3)nc2s1	12%[59 µM]	-3%	nt	nt	-9%	-3%
COc1ccc(-c2nc3c(C#N)c[nH]n3c2NC2CCCCC2)cc1	-27%[59 µM]	6%	nt	nt	6%	3%
Nc1ccc2[nH]ncc2c1	?	?	25%	-42*	-29%	?
CC(C)(C)c1ccc(/C=N/Nc2nncn2N)cc1	40µM*	nt	-26%	0	nt	nt
C=CCOc1ccccc1C(=O)/C=C1/C(=O)Nc2ccccc21	?	nt	79µM*	-1	nt	nt
COc1ccc(Nc2cc(C)c3c(O)cccc3n2)cc1	nt	nt	?	-30*	?	?
Cc1ccc(/C=C/C(=O)Nc2cccnc2)o1	3.5µM*	3%	-15%	1	2%	1%
CCOC(=O)c1sc(/N=C/c2ccc(O)cc2O)cc1C	22µM*	?	0%	-1	-26%	-12%
Nc1c(N2CCCC2)cc(Cl)c2nonc12	4.5µM*	2.8µM*	-22%	-34*	-24%	?
O=C(NCC1CCCO1)/C(=C\c1ccco1)NC(=O)c1ccc(Cl)cc1 (centres undefined)	5%	-6%	23%	3	2%	5%
CCCCOC(=O)CSc1nc(N)c(C#N)c(-c2ccc(OCC)cc2)c1C#N	0%[12.7 µM]	-4%	6%	-2	-20%	?
CC[C@@H](c1ccccc1)n1c(=O)n2n(c1=O)[C@H]1[C@H](O)[C@H]3O[C@@H]3/C(=N/OCC(C)C)[C@@H]1CC2	nt	-10%[11.5 µM]	0%	6	-10%[11.6 µM]	-6%[11.6 µM]
CCn1cc(C(=O)NCc2ccccc2Cl)c(=O)c2cc(S(=O)(=O)N3CCc4ccccc4C3)ccc21	6%[59 µM]	5%	nt	nt	-20%	-13%
COc1ccccc1NC(=O)CSCc1nc2ccccc2[nH]1	10%[59 µM]	-9%	-2%	-1	-9%	4%
CCOc1ccc(-c2c(=O)n(O)c3ccccc3[n+]2[O-])cc1	10%[2.33 µM]	nt	-22%	-1	nt	nt
COc1ccc(/C=C/C(=O)c2c(OC)cc(O)cc2OC)cc1	nt	nt	-25%	0	nt	nt
CC1=NN(c2ccccc2)C(=O)/C1=C/C=C/c1ccc(N(C)C)cc1	2µM*	2µM*	-7%	-13	2.5µM*[quencher]	?
CC1=C(c2ccc(C)c(C)c2)S(=O)(=O)N(Cc2ccc(C(=O)NCc3ccc(C)cc3)cc2)C1=O	-26%[59 µM]	-12%	nt	nt	-28%	-12%
COCc1[nH]c(=S)c(C#N)cc1C(=O)OC	-137%[59 µM]	?	8.9µM*	0	1%	-4%
Cc1ccc(-n2c(=S)[nH]c3c(oc4ccccc43)c2=O)cc1C	79µM*	-18%	-14%	2	-14%	-2%
NC(=O)C1CCN(S(=O)(=O)c2cc3c(cc2Cl)NC(=O)CO3)CC1	-2%[59 µM]	-12%	nt	nt	-11%	2%
C=CCC(Nc1ccc(OC)cc1)(C(=O)OCC)c1ccccc1 (centres undefined)	nt	-4%	9%	2	-2%	0%
FC(F)Oc1ccc(/C=N/n2c(Cc3ccc(Br)cc3)n[nH]c2=S)cc1	2.8µM*	nt	18µM*	-1	nt	nt
COc1cccc(Cn2c(=O)c(-c3cccs3)nc3cnc(N4CCOCC4)nc32)c1	2%[0.501 µM]	nt	0%	-1	nt	nt
COc1cc(O)cc(O)c1C(=O)/C=C/c1ccccc1	-113%[59 µM]	?	-17%	2	-19%	-6%
SMILES	G9a inh	Tau fibril ThT	Sfp PPTase inh	Coupling enz	Tau fluor counter	Tau fibril FP
CC(=O)N/N=C(/c1ccccc1)C(O)c1ccccc1 (centres undefined)	3%	nt	15%	-1	nt	nt
CC(=C\C(=O)O)/C(=C/c1ccc(C)o1)C(=O)O	32µM*	?	4.5µM*	2	-4%	?
CCc1ccc(CNC(=O)CN2C(=O)c3cccnc3Oc3ccc(Cl)cc32)cc1	-5%[59 µM]	-17%	nt	nt	-9%	7%
Clc1ccc(OCCOCCN2CCCCC2)c(Br)c1	3.2µM*	-6%	56µM*	1	-3%	-4%
CC1(C)CC(=O)C(N=Nc2cc(C(F)(F)F)ccc2Cl)=C(O)C1	?	-17%	4%	-1	-17%	3%
CCOC(=O)C1CCN(C(=O)c2ccc(N(C)S(=O)(=O)c3ccc(OC)cc3)cc2)CC1	7%	7%	12%	1	6%	-1%
CCOC(=O)c1sc(NC(=O)c2c(CC)noc2C)nc1C	-8%[12.7 µM]	nt	nt	nt	nt	nt
Cc1ccc(-c2csc3nc(SCC(=O)Nc4ccc(Cl)c(C(=O)O)c4)[nH]c(=O)c23)cc1	28µM*	nt	-14%	11	nt	nt
C/C(=N\NC(=O)c1ccccn1)c1ccc(C(=O)O)s1	nt	-4%	13µM*	-5	-8%	-5%
Cc1ccc2c(c1)-c1ncc(C(=O)c3cc(Br)ccc3O)cc1CO2	8.9µM*	-15%	7%	0	?	-12%
CCN(Cc1cnn(C)c1)C(=O)c1cc(COc2ccc(F)cc2F)on1	7%[59 µM]	2%	-4%	0	6%	3%
CCC(C)NCCOc1ccccc1C (centres undefined)	2.8µM*	13%	56µM*	0	-11%	1%
COc1ccc(Cc2nnc(NN)[nH]c2=O)cc1OC	4%	nt	45µM*	-2	nt	nt
Oc1cccc(NC(=S)Nc2ccc(SC(F)F)cc2)c1	-4%[59 µM]	-8%	-12%	0	?	-3%
CCc1nc(N2CCCCC2)c2oc3ccccc3c2n1	8%[59 µM]	?	-22%	5	-9%	-5%
O=c1[nH]c(CN2CCN(S(=O)(=O)c3ccc4ccccc4c3)CC2)nc2ccccc12	21%	1%	-6%	0	0%	4%
O=c1c(=O)n(O)c2ccccc2n1O	10µM*	-7%	79µM*	-11	0%	4%
O=[N+]([O-])c1ccc(N=Nc2c(Cl)cc(O)cc2Cl)cc1	10µM*	nt	5%	0	8.9µM*[quencher]	32µM*
COc1cc(/C=N/n2c(C)n[nH]c2=S)ccc1OCc1ccc(F)cc1	1.3µM*	-8%	-24%	1	-7%	-1%
